Source: PubChem BioAssay AID686960 (The Scripps Research Institute Molecular Screening Center, 2013)
The list shows a part of the results. A number with no mark means an inactive call. Calls of active or inactive are those of the source. Rule as the data show it: active = IC50 below about 10 µM; inactive = the rest.

Experiment: dye displacement from CAG DNA duplex – biochemical, fluorescence, TO-PRO-1 dye, counter-screen for rCAG RNA repeat binder project, dose response (AID 686960)
Settings: DNA CAG/GTC duplex TO-PRO-1 dye displacement fluorescence

Row | Structure (SMILES) | IC50
1 | COc1ccc(C(=O)Nc2cccc(/C=C(/CCC(=O)O)c3nc4ccccc4s3)c2)cc1 | 14.2 µM
2 | O=C(Cc1ccccc1)Nc1ccc(C(=O)Nc2ccccc2C(=O)O)cc1 | > 29.9 µM
3 | CC(C)c1ccc(CC(=O)N2CCC2(C)C(=O)NS(=O)(=O)c2ccc(C(C)(C)C)cc2)cc1 (stereo unspecified) | > 29.9 µM
4 | CC(C)(C)C1C/C(=C/c2ccco2)C(=O)/C(=C/c2ccco2)C1 (stereo unspecified) | > 29.9 µM
5 | CO/N=C(\C(=O)N[C@@H]1C(=O)N2C(C(=O)O)=C(COC(C)=O)CS[C@H]12)c1csc(N)n1 (stereo in doubt) | 9.89 µM (active)
6 | Cc1ccc(S(=O)(=O)N2[C@@H](c3ccc(Br)cc3)C(C(=O)O)=C[C@H]2CC2CCCC2)cc1 | 11.6 µM
7 | COc1ccc(Cc2nnc(SCC(=O)Nc3ccc(C)c(Cl)c3)[nH]c2=O)cc1 | 24.2 µM
8 | Cc1ccc(C(C)C)c(OCCSc2nc3ccccc3n2CC(=O)O)c1 | > 29.9 µM
9 | CC1(C(=O)NS(=O)(=O)c2ccc3ccccc3c2)CCN1C(=O)C1(c2ccc(Cl)cc2)CCC1 (stereo unspecified) | 21.2 µM
10 | O=C(O)c1ccc(NN=CC2=C(N3CCOCC3)/C(=C/c3ccccc3)CC2)cc1 | 11 µM
11 | Cc1noc(NS(=O)(=O)c2ccc(NC(=O)c3oc4ccc(F)cc4c3C)cc2)c1C | 16.5 µM
